Results on 33 compounds are retold here after PubChem BioAssay (NCATS).

The structures appear in SMILES notation. Values without a mark were called inactive. Activity calls are given as the source filed them. Calls come from the whole dose curve; as a rule, active = well fitted curve in the direction sought with a large enough effect; inconclusive = small, poorly fitted or top-dose-only effect, or another doubt; inactive = no such curve, though single readings can be large or run the other way.

In the assay the target is Alpha-galactosidase (Coffea arabica) (UniProt Q42656). As to the kind of experiment: Counterscreen for Glucocerebrosidase Inhibitors: qHTS Assay for Coffee Bean alpha-Galactosidase at pH 4.5 (AID 957).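 Note: plate controls were enzyme alone for no effect and no enzyme for full effect.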 The following applies: purified coffee bean alpha-galactosidase, fluorogenic substrate; series mostly up to 76.9 µM; activity change, negative = inhibition: at the top concentration. In short, it runs like this: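 Enzyme is added first (2 nM final), then compounds titrated from 0.7 nM to 77 uM, then 80 uM 4-methylumbelliferyl alpha-D-galactopyranoside; after 20 min at room temperature a pH 10 NaOH/glycine stop precedes fluorescence reading at 365/440 nm.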
Sequence of Alpha-galactosidase (Coffea arabica) (Q42656 whole entry, looked up): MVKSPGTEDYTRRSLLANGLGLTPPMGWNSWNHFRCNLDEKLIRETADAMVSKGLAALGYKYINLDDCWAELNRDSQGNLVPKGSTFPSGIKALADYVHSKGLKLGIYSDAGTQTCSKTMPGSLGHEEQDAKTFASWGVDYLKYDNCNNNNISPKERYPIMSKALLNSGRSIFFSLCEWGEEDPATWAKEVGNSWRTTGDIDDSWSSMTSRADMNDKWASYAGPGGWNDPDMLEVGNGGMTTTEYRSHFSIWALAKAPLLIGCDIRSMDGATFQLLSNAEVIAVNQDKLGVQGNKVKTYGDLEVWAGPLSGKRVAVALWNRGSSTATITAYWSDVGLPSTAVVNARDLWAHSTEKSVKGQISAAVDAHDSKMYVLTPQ
(Counterscreens check selectivity or assay interference.)
Take `Cn1c(=O)c2c(ncn2C)n(C)c1=O`: the “activity change, negative = inhibition” value was 0.337%. Consider `CN(C)CCCN1c2ccccc2Sc2ccc(C(F)(F)F)cc21`, for which the “activity change, negative = inhibition” value was -2.09%.

For the compound `Cc1cc(C(C)(C)C)c(O)c(C)c1CC1=NCCN1`, the “activity change, negative = inhibition” value is -0.675%. Regarding `O=C(O)c1cccnc1Nc1cccc(C(F)(F)F)c1`, the “activity change, negative = inhibition” value was 2.65%. In the case of `C[C@]12CCC(=O)C=C1CC[C@@H]1[C@@H]2CC[C@@]2(C)[C@H]1CC[C@]2(O)C(=O)CO`, the “activity change, negative = inhibition” value was -2.75%.

`Cc1ccc(N(CC2=NCCN2)c2cccc(O)c2)cc1`: the “activity change, negative = inhibition” value is -4.24%. For `C(=C\c1ccccc1)/CN1CCN(C(c2ccccc2)c2ccccc2)CC1`, the “activity change, negative = inhibition” value was -0.977%. For `NC(=O)CC[C@@H](N)C(=O)O`, the “activity change, negative = inhibition” value was 1.9%. Same read-out and setting: with `CCCCNc1cc(C(=O)O)cc(S(N)(=O)=O)c1Oc1ccccc1` the figure was -2.1%. With `COCC(=O)O[C@]1(CCN(C)CCCc2nc3ccccc3[nH]2)CCc2cc(F)ccc2[C@@H]1C(C)C`, the “activity change, negative = inhibition” value was -8.46%.

Regarding `Cc1ccc(=O)n(-c2ccccc2)c1`, the “activity change, negative = inhibition” value was 0.127%. On the same count and under the same terms, with `OC(CN1CCC(Cc2ccc(F)cc2)CC1)c1ccc(Cl)cc1` (stereo not drawn) the figure was 0.164%; with `NCCc1cnc[nH]1`, -1.38%.

As to `CN(C(=O)CCCOc1ccc2[nH]c(=O)ccc2c1)C1CCCCC1`, the “activity change, negative = inhibition” value was 0.0935%. Still for that read-out and setting: the figure for `CCOC(=O)C(C)(C)Oc1ccc(Cl)cc1` is 0.246%; for `Cc1nc2sccn2c(=O)c1CCN1CCC(=C(c2ccc(F)cc2)c2ccc(F)cc2)CC1` it is -6.65%; for `c1cnc(N2CCN(Cc3ccc4c(c3)OCO4)CC2)nc1` it is -4.37%. Still for that read-out and setting: with `Cc1[nH]c(=O)c(C#N)cc1-c1ccc2nccn2c1` the figure was -0.24%; with `C[C@]12CCC(=O)C=C1CC[C@@H]1[C@@H]2C(=O)C[C@@]2(C)[C@H]1CC[C@]2(O)C(=O)CO`, 0.672%; with `NCCc1ccc(O)c(O)c1`, 1.88%. Take `OCCN1CCN(CCCN2c3ccccc3C=Cc3ccccc32)CC1`: the result was inactive. As to `O=C(O)CP(=O)(O)O`, the “activity change, negative = inhibition” value is -2.8%. For `O=C(CCCN1CCC(O)(c2cccc(C(F)(F)F)c2)CC1)c1ccc(F)cc1`, the “activity change, negative = inhibition” value was -1.42%. Still for that read-out and setting: with `CSc1ccc(C(=O)c2[nH]c(=O)[nH]c2C)cc1` the figure was -2.94%; with `CN(C)CCN(Cc1cccs1)c1ccccn1`, -3.7%; with `Cn1cnc2c1c(=O)[nH]c(=O)n2C`, -0.161%. In the case of `CN1CCC(=C2c3ccccc3CC(=O)c3sccc32)CC1`, the “activity change, negative = inhibition” value is 0.0208%.

Consider `CNC[C@H](O)c1ccc(O)c(O)c1`, for which the outcome was inactive. As for `C[N+](C)(C)CCOC(=O)CCC(=O)OCC[N+](C)(C)C`, the “activity change, negative = inhibition” value was 3.22%. The same measure, in the same setting: with `O=C(CCNNC(=O)c1ccncc1)NCc1ccccc1` the figure was -2.19%; with `O=C(Nc1ccc([N+](=O)[O-])cc1Cl)c1cc(Cl)ccc1O`, 0.0268%; with `COc1ccc(CN(CCN(C)C)c2ccccn2)cc1`, 1.12%.

Regarding `Clc1ccccc1C(c1ccccc1)(c1ccccc1)n1ccnc1`, the “activity change, negative = inhibition” value was -13.5%.
